These results are taken from PubChem BioAssay (EPA / NIEHS).

In assay [1] the target is Bile acid receptor (Homo sapiens) (UniProt Q96RI1). Briefly: ATG_IR1_CIS: Attagene CIS-FACTORIAL HepG2 Assay for human Nuclear Receptor Subfamily 1 Group H Member 4 (NR1H4), IR1 submotif (AID 2282946). The conditions noted are these: IR1 reporter transcription, actives raise or lower the signal. The method, boiled down:
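Fluorescence of capillary-separated, HpaI-digested RT-PCR reporter products gave IR1-element mRNA induction in HepG2 cells 24 h after dosing. Endogenous transcription factors drove the cis-regulated reporters; activity was fitted bidirectionally against DMSO.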

The nature of assay [2]: ATG_GRE_CIS: Attagene CIS-FACTORIAL HepG2 Assay for human Glucocorticoid Response Elements (GRE) (AID 2282947). The conditions noted are these: HepG2 GRE cis-reporter, Attagene multiplex mRNA; actives raise or lower the signal. The method, boiled down:
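Fluorescence intensity of reporter-specific cDNA fragments, separated by capillary electrophoresis, provides the signal. Constructs carry cis-regulating promoters in transiently transfected HepG2 liver cells; 24 h incubation; fitting is bidirectional against DMSO.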

Assay [3] in a line: ATG_ISRE_CIS: Attagene CIS-FACTORIAL HepG2 Assay for human Interferon Regulatory Factor 1 (IRF1) binding to an Interferon-Stimulated Response Element (ISRE) (AID 2282948). The conditions noted are these: HepG2 ISRE cis-reporter (Attagene), mRNA transcription readout; actives raise or lower the signal. The gist of the method:
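Signal reflects induction or loss of ISRE-linked reporter mRNA in transiently transfected HepG2 cells after a 24 h treatment, detected by fluorescent RT-PCR fragments on capillary electrophoresis and normalised to DMSO.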

A short description of assay [4]: ATG_M_32_CIS: Attagene CIS-FACTORIAL HepG2 Assay for M32 Transcription Factor (Internal Marker) (AID 2282949).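 Also: background control marker of the multiplexed CIS panel rather than a real target.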 The conditions noted are these: HepG2 Attagene cis-factorial M32 reporter, mRNA; actives raise or lower the signal. The gist of the method:
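HepG2 transfectants (cis-regulated reporter transcription units) dosed 24 h. Reporter mRNA by RT-PCR plus CE, analysed as gain or loss relative to DMSO.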

Assay [5] in a line: ATG_M_06_CIS: Attagene CIS-FACTORIAL HepG2 Assay for M06 Transcription Factor (Internal Marker) (AID 2282950). The conditions noted are these: HepG2 Attagene CIS-FACTORIAL M06 internal marker reporter; actives raise or lower the signal. The method, boiled down:
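Terse: HepG2, transient MRTU transfection (FuGene 6), 24 h dosing; total RNA, oligo(dT) RT, PCR, FAM label, HpaI cut, capillary electrophoresis; bidirectional fit vs DMSO baseline; background-control endpoint.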

The target of assay [6] is Hepatocyte nuclear factor 6 (Homo sapiens) (UniProt Q9UBC0). Briefly: ATG_HNF6_CIS: Attagene CIS-FACTORIAL HepG2 Assay for human Hepatocyte Nuclear Factor 6 (HNF6) (AID 2282952). The note with it: HepG2 Attagene cis-factorial HNF6 reporter transcription; actives raise or lower the signal. The method, boiled down:
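Readout: fluorescent reporter-transcript fragments resolved by capillary electrophoresis after RT-PCR, reflecting endogenous factor activity in transfected HepG2. Exposure 24 h. Gain or loss of signal fitted bidirectionally against DMSO.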

Assay [7] deals with Heat shock factor protein 1 (Homo sapiens) (UniProt Q00613). As to the kind of experiment: ATG_HSE_CIS: Attagene CIS-FACTORIAL HepG2 Assay for human Heat Shock Transcription Factor 1 (HSE) (AID 2282953). The conditions noted are these: HepG2 HSE cis-reporter, Attagene RNA transcription; actives raise or lower the signal. The gist of the method:
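Read-out: fluorescence of reporter-specific RT-PCR fragments separated by capillary electrophoresis. HepG2 carrying transfected cis-element reporter units; 24 h dosing; activity fitted in both directions relative to DMSO baseline.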

Assay [8] in a line: ATG_MRE_CIS: Attagene CIS-FACTORIAL HepG2 Assay for human Metal Responsive Element (MRE) (AID 2282954). The conditions noted are these: HepG2 MRE cis-reporter transcription, Attagene multiplex; actives raise or lower the signal. The gist of the method: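 Measured here is mRNA induction from an MRE cis-element reporter in HepG2 after 24 h, quantified by fluorescence of labelled RT-PCR products on capillary electrophoresis; gain- and loss-of-signal fits use DMSO as baseline.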

The target of assay [9] is Hypoxia-inducible factor 1-alpha (Homo sapiens) (UniProt Q16665). Briefly: ATG_HIF1a_CIS: Attagene CIS-FACTORIAL HepG2 Assay for human Hypoxia Inducible Factor 1 (HIF1A) (AID 2282951). The conditions noted are these: HepG2 Attagene cis-factorial HIF1a reporter transcription; actives raise or lower the signal. The method, boiled down:
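HepG2 cells transiently transfected with multiple cis-regulated reporter transcription units measure endogenous transcription factor activity. After 24 h exposure, reporter mRNA is quantified by RT-PCR with 6-FAM labelling, HpaI digestion and capillary electrophoresis. Bidirectional fitting against DMSO.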

Assay [10] is described as follows: ATG_PBREM_CIS: Attagene CIS-FACTORIAL HepG2 Assay for human Phenobarbital-responsive Enhancer Module (PBREM) (AID 2282955). The note with it: HepG2 PBREM cis-reporter, Attagene multiplexed transcription; actives raise or lower the signal. The gist of the method: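 HepG2 cells transiently transfected with multiple cis-regulated reporter units measure endogenous transcription factor activity; 24 h compound exposure. Reporter mRNA quantified by RT-PCR, fluorescent labelling, HpaI digestion and capillary electrophoresis; bidirectional fit versus DMSO.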

Structures are written as SMILES. Several values for one entry are separate records, joined by “and”; a condition that tells them apart may be missing. Equal values may be shown once. The source holds several records for some structures; these can differ, active in one and inactive in another. Activity calls are given as the source filed them. The calls were made as follows: active = hit-call score of the fitted dose curve at least 0.9, where 1 is the maximum; inactive = score below 0.9.

Chain of Hypoxia-inducible factor 1-alpha (Homo sapiens) (Q16665 whole entry, looked up): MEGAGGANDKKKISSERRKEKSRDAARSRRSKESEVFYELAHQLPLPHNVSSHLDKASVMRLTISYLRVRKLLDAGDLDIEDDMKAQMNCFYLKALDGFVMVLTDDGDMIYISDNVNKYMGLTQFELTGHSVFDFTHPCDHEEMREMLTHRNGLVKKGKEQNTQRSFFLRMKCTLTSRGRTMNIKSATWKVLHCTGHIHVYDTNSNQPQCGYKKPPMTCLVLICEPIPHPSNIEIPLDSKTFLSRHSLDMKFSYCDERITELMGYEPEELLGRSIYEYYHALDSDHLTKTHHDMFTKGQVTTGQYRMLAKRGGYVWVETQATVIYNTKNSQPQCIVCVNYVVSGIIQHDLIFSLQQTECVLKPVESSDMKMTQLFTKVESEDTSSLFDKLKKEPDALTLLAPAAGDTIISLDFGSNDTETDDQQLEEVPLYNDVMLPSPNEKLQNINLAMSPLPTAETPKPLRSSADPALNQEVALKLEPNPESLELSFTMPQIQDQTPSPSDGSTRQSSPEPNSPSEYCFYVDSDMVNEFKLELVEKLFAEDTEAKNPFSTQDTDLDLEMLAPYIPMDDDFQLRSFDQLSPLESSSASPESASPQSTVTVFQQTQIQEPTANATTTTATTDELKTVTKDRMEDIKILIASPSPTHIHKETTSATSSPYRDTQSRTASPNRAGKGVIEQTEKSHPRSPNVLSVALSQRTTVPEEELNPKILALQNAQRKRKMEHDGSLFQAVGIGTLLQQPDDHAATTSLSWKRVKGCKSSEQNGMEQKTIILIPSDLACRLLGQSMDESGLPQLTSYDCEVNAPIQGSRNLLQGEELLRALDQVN
Chain of Bile acid receptor (Homo sapiens) (Q96RI1 whole entry, looked up): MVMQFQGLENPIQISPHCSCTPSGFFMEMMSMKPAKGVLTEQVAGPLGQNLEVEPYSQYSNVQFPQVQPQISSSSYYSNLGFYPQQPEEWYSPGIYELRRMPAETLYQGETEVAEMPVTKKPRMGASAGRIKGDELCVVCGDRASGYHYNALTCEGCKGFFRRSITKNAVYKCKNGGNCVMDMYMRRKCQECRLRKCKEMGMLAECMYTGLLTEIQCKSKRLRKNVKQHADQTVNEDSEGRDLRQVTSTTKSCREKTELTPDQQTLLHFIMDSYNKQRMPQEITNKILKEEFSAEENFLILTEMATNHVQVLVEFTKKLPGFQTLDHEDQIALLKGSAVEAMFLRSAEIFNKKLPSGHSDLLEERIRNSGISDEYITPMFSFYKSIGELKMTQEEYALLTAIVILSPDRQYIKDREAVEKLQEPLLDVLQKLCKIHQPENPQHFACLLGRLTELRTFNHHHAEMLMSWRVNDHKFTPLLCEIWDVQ
Chain of Heat shock factor protein 1 (Homo sapiens) (Q00613 whole entry, looked up, the tested form may be a part): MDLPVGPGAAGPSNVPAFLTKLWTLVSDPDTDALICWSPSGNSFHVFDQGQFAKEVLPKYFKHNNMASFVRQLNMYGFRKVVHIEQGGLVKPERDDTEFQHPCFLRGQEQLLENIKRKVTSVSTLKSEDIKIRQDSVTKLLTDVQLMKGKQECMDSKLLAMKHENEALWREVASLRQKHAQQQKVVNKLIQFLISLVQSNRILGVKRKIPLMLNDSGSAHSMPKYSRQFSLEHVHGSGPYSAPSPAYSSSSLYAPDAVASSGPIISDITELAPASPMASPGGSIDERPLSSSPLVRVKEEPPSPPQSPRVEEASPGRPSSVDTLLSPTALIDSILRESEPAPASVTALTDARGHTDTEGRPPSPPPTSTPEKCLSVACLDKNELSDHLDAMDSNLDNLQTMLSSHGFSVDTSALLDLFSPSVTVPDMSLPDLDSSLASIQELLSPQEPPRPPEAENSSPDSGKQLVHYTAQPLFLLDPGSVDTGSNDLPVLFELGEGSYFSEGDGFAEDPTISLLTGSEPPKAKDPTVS
Chain of Hepatocyte nuclear factor 6 (Homo sapiens) (Q9UBC0 whole entry, looked up, the tested form may be a part): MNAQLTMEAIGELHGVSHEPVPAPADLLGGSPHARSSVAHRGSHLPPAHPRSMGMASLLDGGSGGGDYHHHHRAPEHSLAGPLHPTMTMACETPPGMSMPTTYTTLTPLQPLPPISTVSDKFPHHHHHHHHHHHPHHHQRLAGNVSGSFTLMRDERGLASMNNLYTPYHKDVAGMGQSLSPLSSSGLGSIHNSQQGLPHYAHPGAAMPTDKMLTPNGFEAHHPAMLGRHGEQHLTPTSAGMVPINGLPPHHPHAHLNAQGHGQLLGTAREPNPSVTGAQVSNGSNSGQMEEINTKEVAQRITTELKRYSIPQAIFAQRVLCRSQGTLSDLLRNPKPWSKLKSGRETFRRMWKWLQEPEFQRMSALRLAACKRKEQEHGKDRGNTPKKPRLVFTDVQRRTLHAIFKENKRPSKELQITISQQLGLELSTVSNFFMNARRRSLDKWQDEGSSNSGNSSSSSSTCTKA

On to `CCC(C)c1ccc(O)cc1` (stereo not given), for which the call in assay [1], in assay [2], in assay [3], in assay [4], in assay [5] and in assay [6] was inactive. Also, the call in assay [7] was inactive.
Usually AC50 stands for the midpoint of the concentration-response curve, whichever way the signal moves. Regarding `Cc1cc(N=Nc2ccccc2C)ccc1N`, the call in [1], in assay [2], in assay [3], in assay [4], in [5] and in assay [6] was inactive. Besides, the AC50 in [7] is 53.8 µM (active); in [8], 27.9 µM (active).
For the molecule `CC(C)COC(=O)c1ccccc1C(=O)OCC(C)C`, the outcome in assay [1], in assay [2], in assay [4], in assay [9], in assay [6] and in assay [7] was inactive. The figures for the concentration at half-maximal activity (AC50) in assay [3] and in assay [8] were 167 µM (active) and 109 µM (active), respectively.
As to `N#CC(Br)Br`, the molecule was classed as inactive in [1], in [2], in assay [3], in [4], in assay [5] and in assay [6]. Further, the result in assay [7] and in assay [10] was inactive.
With `CN(C)C(=O)Nc1ccc(Cl)cc1`, the molecule was classed as inactive in [1], in assay [2], in assay [3], in assay [4], in [5] and in [6]. Also, the result in assay [7] and in assay [8] was inactive.
As for `c1ccc(NNc2ccccc2)cc1`, the molecule was called inactive in [1], in assay [2], in assay [3], in assay [4], in [9] and in assay [6]. Also, the molecule was classed as inactive in [7].
In the case of `OCCCl`, the molecule was classed as inactive in [1], in assay [2], in assay [3], in assay [4], in assay [5] and in assay [6]. Also, the molecule was called inactive in assay [7], in [8] and in [10].
Regarding `CCOC(=O)[C@]1(c2ccccc2)Oc2ccccc2[C@@H]1N`, the call in assay [1] and in [5] was inactive. For the same molecule, the concentration at half-maximal activity (AC50) was 52.6 µM (active) in assay [2]; 33 µM (active) in assay [3]; 52.7 µM (active) in assay [4]; 1.78 µM (active) in [9]; 43.3 µM (active) in assay [6]; 61.8 µM (active) in assay [7].
As to `OCCOCCO`, the result in assay [1], in assay [2], in assay [3], in [4], in assay [5] and in assay [6] was inactive. Moreover, the result in assay [8] was inactive.
Turning to `CCCCCCCCn1sccc1=O`, the outcome in assay [1], in assay [2], in assay [4], in assay [5] and in assay [9] was inactive. Besides, the results for the AC50 in [3], in [6] and in [7] were 17.6 µM (active), 21 µM (active) and 16.7 µM (active), respectively.
For the molecule `O=P(OCCCl)(OCCCl)OCCCl`, the outcome in assay [1], in [2], in [3], in [4], in [5] and in assay [9] was inactive. The molecule was called inactive in assay [6] and in [7].
As to `CN(C)c1ccc(C(=O)c2ccc(N(C)C)cc2)cc1`, the call in assay [1], in [2], in assay [3], in assay [4], in assay [5] and in assay [9] was inactive. Also, the call in assay [6], in assay [7] and in [10] was inactive.
As for `Nc1ccc([N+](=O)[O-])cc1`, the call in [1], in [2], in assay [3], in assay [4], in assay [9] and in assay [6] was inactive. Also, the molecule was classed as inactive in [7] and in assay [8].
As for `Clc1ccc(C(c2ccc(Cl)cc2)C(Cl)Cl)cc1`, the AC50 in assay [1] is 21.2 µM (active); in assay [3], 49.4 µM (active); in assay [7], 51.7 µM (active). Further, the result in assay [2], in [4], in assay [5] and in [6] was inactive.
With `Nc1ccc(N=Nc2ccccc2)cc1`, the call in assay [1], in [2], in assay [4], in assay [5], in assay [6] and in assay [7] was inactive. In addition, the values for the AC50 in [3], in assay [9] and in assay [10] were 57.2 µM (active), 58.1 µM (active) and 67.3 µM (active), respectively.
With `CN(C)[C@@H]1C(=O)C(C(N)=O)=C(O)[C@@]2(O)C(=O)C3=C(O)c4c(O)cccc4[C@@](C)(O)[C@H]3C[C@@H]12`, the molecule was classed as inactive in assay [1], in assay [2], in [3], in [4], in assay [5] and in assay [6]. For the same molecule, the molecule was classed as inactive in assay [7] and in [8].
For `CCC[CH2][Sn]([Cl])([CH2]CCC)[CH2]CCC`, the concentration at half-maximal activity (AC50) in assay [1] is 0.0138 µM (active); in assay [3], 0.611 µM (active); in assay [7] it was 0.667 µM (active); in assay [8], 0.778 µM (active). The call in [2], in assay [4], in [9] and in assay [6] was inactive.
Regarding `CN(C)c1ccccc1`, the molecule was classed as inactive in assay [1], in assay [2], in assay [3], in assay [4], in assay [5] and in [6]. Also, the result in assay [7] and in assay [8] was inactive.
Take `C[C@]12C=CC3=C4CCC(=O)C=C4CC[C@H]3[C@@H]1CC[C@@H]2O`: the AC50 is 760 nM (active) and 26.7 µM (active) and 26.8 µM (active) in [1]; 59.8 µM (active) [middle of 4 runs] in assay [3]. Besides, the call in assay [1], in assay [3], in assay [4], in [6] and in [7] was inactive.
In the case of `CC(C)(OOC(C)(C)c1ccccc1)c1ccccc1`, the call in [1], in [4], in assay [5] and in [7] was inactive. Also, the AC50 in assay [2] is 78.3 µM (active); in [3], 100 µM (active); in [6], 100 µM (active); in [8], 64 µM (active).
Take `Clc1ccc(C(c2ccc(Cl)cc2)C(Cl)(Cl)Cl)cc1`: the molecule was classed as inactive in assay [1], in [2], in assay [4], in assay [9], in assay [6] and in assay [7]. In addition, the AC50 in assay [3] was 62.2 µM (active).
On to `Cc1cccc(N)c1N`, for which the outcome in [1], in assay [2], in assay [3], in assay [4], in assay [5] and in [6] was inactive. Further, the result in [7] was inactive. Also, the concentration at half-maximal activity (AC50) in assay [8] was 106 µM (active).
On to `Nc1ccc(Cl)cc1N`, for which the call in assay [1], in assay [2], in assay [3], in [4], in assay [5] and in [6] was inactive. Further, the call in [7] and in [10] was inactive. In addition, the half-maximal activity concentration (AC50) in assay [9] was 27.6 µM (active).
As to `Clc1ccccc1Cl`, the molecule was called inactive in assay [1], in [2], in assay [3], in [4], in assay [5] and in assay [6]. For the same molecule, the molecule was called inactive in [7] and in assay [10].
